Molecules are shown by their SMILES. About 900 (1.7%) of roughly 53,000 compounds showed an effect of 50% or more. The sample as a whole holds a higher share of strong results than the screen did.

The test deals with Mycobacterium tuberculosis. The test can be described thus: Cornell - Phenotypic assay to identify agents that inhibit growth of Mycobacterium tuberculosis. It is filed as functional. Set-up: scale not given: direction of the effect not stated beside the values. As to conditions: 10 mM as filed; unlikely as a test dose.
As for `CC(=O)N1CCC(c2noc(C3CCC(=O)N3)n2)CC1` (centres undefined), the “Percent Effect” value is recorded as 5.586%.

Consider `CC1c2cc(F)ccc2CCN1C(=O)c1[nH]c(=O)[nH]c(=O)c1N` (centres undefined), for which the “Percent Effect” value is 102.8%.

As to `Cc1ccc(CN(CCN(C)C)Cc2c(C)nc3sccn23)o1.O=C(O)CC(O)(CC(=O)O)C(=O)O`, the “Percent Effect” value is recorded as 26.14%.

As for `CS(=O)(=O)N1CCCC12CCCN(S(=O)(=O)c1ccc(F)cc1)C2` (centres undefined), the “Percent Effect” value was determined as -19.89%.

For `Cc1ccc(-c2cc(C(=O)NC(C)C(=O)N3CCCCC3)on2)cc1` (centres undefined), the “Percent Effect” value is on record as 17.57%.

Turning to `CCS(=O)(=O)N1CCc2ccc(NC(=O)Nc3cccc(C#N)c3)cc21`, the “Percent Effect” value is reported as 83.89%.

`Cc1ccc(-c2cccc(N3CCC(NC4CCOCC4)CC3)c2)cc1`: the “Percent Effect” value is 33.16%.

In the case of `CCOc1cccc(NC(=O)c2cc(C)on2)n1`, the “Percent Effect” value stood at 7.843%.

`Cc1ccnc(C2CCN(C(=O)c3cnn(C)c3)CC2)n1`: the “Percent Effect” value is given as 19.18%.

Consider `Cc1nc[nH]c1CN1CCN(C(=O)C2(C)CC2)[C@H]2CS(=O)(=O)C[C@H]21`, for which the “Percent Effect” value is on record as 10.63%.

For `Cn1ncc2c1NC(=O)CC2c1ccc(Cl)cc1Cl` (centres undefined), the “Percent Effect” value was found to be 59.83%.

Consider `Cc1ccc(N2N=C(C(=O)NCC3CC3)S(=O)(=O)c3cccnc32)cc1`, for which the “Percent Effect” value is given as 11.26%.

Turning to `O=C1CCC(C(=O)Nc2ccc(=O)n(Cc3ccccc3Cl)c2)N1` (centres undefined), the “Percent Effect” value is on record as -13.24%.

On to `CC[C@@H]1N(Cc2ccsc2)CCC[C@]12CCC(=O)N2CCOC.O=C(O)C(F)(F)F`, for which the “Percent Effect” value turned out to be 13.62%.

Turning to `CCn1nnnc1-c1cccc(NCc2nc(C)ccc2O)c1`, the “Percent Effect” value worked out at 4.577%.

Consider `COc1cccc(/C=C/CCN2CCN(S(C)(=O)=O)CC2)c1`, for which the “Percent Effect” value is recorded as 79.58%.

As to `CC(C)c1nc(O)c2nnn(C[C@@H]3CCCN(Cc4ccsc4)C3)c2n1`, the “Percent Effect” value is reported as 7.526%.

On to `Cc1nc(C2CCN(C(=O)c3ccn(C)n3)CC2)c2sccn12`, for which the “Percent Effect” value is listed as -12.4%.

As to `CCOCC1CN(S(=O)(=O)Cc2ccccc2)Cc2nccn2C1` (centres undefined), the “Percent Effect” value is listed as 3.802%.

Consider `CCc1cc(N(C)Cc2cc[nH]n2)n2nc(C)c(C)c2n1`, for which the “Percent Effect” value was 4.829%.

For `NC(=O)C1CCCN(Cc2ccc(C(=O)Nc3cnns3)cc2)C1` (centres undefined), the “Percent Effect” value is 2.81%.

`Cc1cc(N(C)CC2COc3ccccc3O2)nc(C)n1` (centres undefined): the “Percent Effect” value is on record as 22.34%.

With `O=C(Nc1cccc2c1CCCC2)C1CCCN1c1nccs1` (centres undefined), the “Percent Effect” value is -2.486%.

Take `CC(C)(C)n1ncc(NCc2ccccc2)c(Cl)c1=O`: the “Percent Effect” value is on record as -56.94%.

`NC(c1ccccc1)c1ccc(OC(F)F)cc1` (centres undefined): the “Percent Effect” value stood at 11.06%.

Consider `CC(C)OCCn1nnnc1Cc1ccc(Br)cc1`, for which the “Percent Effect” value came to 80.17%.

Take `O=C(Nc1nc(-c2ccccc2)ns1)N1CCC(F)CC1`: the “Percent Effect” value is on record as 13.41%.

As to `c1ccc(-c2nc3c(c(NCCc4c[nH]cn4)n2)CCNC3)cc1`, the “Percent Effect” value is reported as 96.35%.

As to `O=C1CC(c2ccccc2)C2(CCN(Cc3ccccn3)CC2)N1` (centres undefined), the “Percent Effect” value is reported as 1.787%.

With `CSCc1ccc(N2CCN(c3ccc(Cl)cn3)CC2)nc1`, the “Percent Effect” value was found to be -11.59%.

As to `COCc1cc(N2CCN(C3CCCCC3)CC2)n2nccc2n1`, the “Percent Effect” value is given as 6.435%.

On to `Cc1[nH]ncc1CCCNC(=O)Nc1ccc2c(c1)OC1(CCCC1)O2`, for which the “Percent Effect” value came to 72.51%.

Consider `Nc1nonc1C(=O)N1Cc2ccccc2OC2(CCOCC2)C1`, for which the “Percent Effect” value is -22.02%.

`CCc1nnc(CN(C)c2cc(C)nc3c(C)c(C)nn23)o1`: the “Percent Effect” value is on record as -22.97%.

`CCC(O)CNc1ccc(-c2nc(CC(C)C)no2)cn1` (centres undefined): the “Percent Effect” value was determined as 50.96%.

For the compound `CNC(=O)NC(=O)CN(C)C(c1cccnc1)c1ccc(F)cc1F` (centres undefined), the “Percent Effect” value came to 14.91%.

For `Cc1cc(NC(=O)CN2CCN(c3nccs3)C(C)C2)on1` (centres undefined), the “Percent Effect” value turned out to be 22.95%.

Turning to `Cc1[nH]ccc1C(=O)N1CCOCC12CCCC2`, the “Percent Effect” value is listed as 102.6%.

For `CCn1nc(C)c(CNC(=O)c2nnc3ccccc3n2)c1C`, the “Percent Effect” value stood at 7.838%.

Source of the values: ChEMBL document CHEMBL3988442, “University of Dundee, Small-Polar-MMV Screening Library” (2021).
